Marburg entry inh = inhibitors of Marburg virus binding or cell entry | Marburg virus pseudotyped entry inhibition, cell reporter | Potency, µM (doses to about 37.8 µM), usual class: inhibitors | 300,000 compounds, 1.8% hits | AID 540276; calls by dose curve; tested in HEK293 cells
Cycloheximide cs = affects cycloheximide protein synthesis inhibition readout, counter-screen; 300,000 compounds, 12% hits; max response, %; cell reporter, cycloheximide protein synthesis inhibition counterscreen; in the data active means max response mostly above about 13%, no sharp cut-off; inactive means mostly below about 14%; further: read at 38.3 µM for the half of the compounds with a filed dose
LASV entry inh = blocks Lassa virus binding to or entry into cells; Lassa virus pseudotype entry inhibition, cell reporter; Potency, µM (titrated, usually from 37.9 µM), most hits filed as inhibitors; 300,000 compounds, 1.2% hits; calls by dose curve; tested in HEK293 cells; further: nearly all actives have a fitted effect of over 50% in size
Shiga inhibitor = inhibitors of Shiga toxin in Vero cells; inhibition, % at 38.7 µM; AID 2315; 290,000 compounds, 9.2% hits; Vero cells, Shiga toxin protein synthesis inhibition reporter; in the data active means inhibition mostly above about 28%, no sharp cut-off; inactive means mostly below about 43%
Hits are given with their value; . = inactive; ? = inconclusive; / = no result shown. The list is not random: actives were taken first. Their share in the collection is about 12%.

SMILES | Marburg entry inh | Cycloheximide cs | LASV entry inh | Shiga inhibitor
CCc1noc(C)c1C(=O)N(CC(C)C)c1c(N)n(Cc2ccccc2)c(=O)[nH]c1=O | . | / | . | /
CCOc1ccc(CNC(=O)c2ccc(NC(=O)c3nsc4ccccc34)cc2)cc1 | / | / | . | /
Cc1ccnc(N2CCCC(C(=O)Nc3ccc(C)c(C)c3)C2)n1 (stereo not given) | . | . | . | .
COc1cc(OC)cc(-c2nc(-c3ccc(Br)cc3)no2)c1 | ? | . | ? | .
O=C(COC(=O)c1ccc(O)cc1)Nc1ccc(Cl)cc1 | . | 31 | . | .
O=C(Nc1ccc2c(c1)OCCO2)c1cc2sccc2n1Cc1ccc(F)cc1 | . | 31.2 | . | 65.4
CCCc1nn2c(=O)cc(COC(=O)c3ccc(NC(=O)COc4ccccc4F)cc3)nc2s1 | / | / | . | /
COc1cccc(CNC(=O)CCC2CCCN(C(=O)c3ccc(OC)o3)C2)c1 (stereo not given) | / | 22.3 | / | 59.9
O=C1C2C3C=CC(C3)C2C(=O)N1c1ccc2ccccc2c1 (stereo not given) | / | . | / | .
CS(=O)(=O)N(CC(=O)Nc1ccc(CC#N)cc1)c1ccc(C23CC4CC(CC(C4)C2)C3)cc1 | ? | 22.0 | ? | 77.1
O=C1OC(c2ccccc2)=C/C1=C/N1CCCCC1 | ? | 38 | . | 126
Nn1c(Nc2ccccc2)nc2sc3c(c2c1=O)CCC3 | ? | 26.1 | ? | 85.6
O=S(=O)(Nc1ccc(F)cc1)N1CCOCC1 | . | 34 | . | .
COc1cc(OC)c(C(=O)O/N=C(\N)c2cccc(C)c2)cc1OC | . | 50 | ? | 82
Cc1nnc(NC(=O)c2ccc3c(c2)OCO3)s1 | . | 39.3 | ? | 55.6
COc1ccc(C2c3c(oc4ccc(Cl)cc4c3=O)C(=O)N2CCN2CCOCC2)cc1 (stereo not given) | . | 13.0 | . | .
CCC(C)(C)C1CCC2(CC1)NC(=O)N(CC(=O)NC(C)CCc1ccccc1)C2=O (stereo not given) | . | / | . | /
COc1ccc(Cl)cc1NC(=O)c1c(NCc2cccnc2)sc2c1CCC(C)C2 (stereo not given) | / | / | . | /
Cc1nc(SCC(=O)NCc2ccco2)c2c3c(sc2n1)CCCC3 | . | 23.6 | . | 43.0
CC(=O)[C@@]1(O)C(C)CC2C3C=C(C)C4=Cc5c(cnn5-c5ccccc5)C[C@]4(C)C3C(O)C[C@@]21C (stereo not given in full) | 7.9µM | . | ? | .
Cc1ccc(Sc2ccc([N+](=O)[O-])cc2[N+](=O)[O-])nc1 | ? | . | ? | .
Cc1ccsc1/C=N/NC(=O)c1ccc2ccccc2c1 | ? | 44.3 | . | 73.4
CCc1ccc(C2c3[nH]c4ccccc4c3CCN2C(=O)CN2CCN(CC)CC2)cc1 (stereo not given) | 13µM | . | ? | .
COc1cccc(N2CCN(c3cnc4ccccc4n3)CC2)c1 | ? | 36 | . | 94
CCCOc1ccc(C(=O)c2nc3c(n2O)CCCC3)cc1 | ? | . | . | 50
SMILES | Marburg entry inh | Cycloheximide cs | LASV entry inh | Shiga inhibitor
COc1ccc(NC(=O)c2oc3ccccc3c2C)c(OC)c1 | . | 16 | ? | 46
O=C(Cc1ccccc1)NCC(=O)N1CCCCCC1 | . | 19 | . | .
CCC(C)NC(=O)c1cccc(OCc2c(C)noc2C)c1 (stereo not given) | . | . | . | .
CCOc1ccccc1N(C)S(=O)(=O)c1ccc2c(c1)CC(C)N2C(=O)C1CC1 (stereo not given) | ? | . | ? | .
COC(=O)[C@@H]1C[C@@]2(O)[C@H](O)[C@H](O)[C@H](O)C[C@H]2N1Cc1ccc(-c2ccccc2)cc1 | / | . | / | .
Cc1cccc(CN2C(=O)N/C(=C/c3ccc(C)s3)C2=O)c1 | ? | 23 | 3.2µM | .
CC(C)Oc1ccc(CNC(=O)Cc2ccc(NC(=O)N3CCSc4ncccc43)cc2)cc1 | / | / | . | /
O=C(Nc1ccc2c(c1)OCO2)N1CCN(c2ccccc2Cl)CC1 | . | 51.8 | . | 84.6
O=C(Nc1cccs1)NC1CCCC1 | . | 25.3 | . | .
COc1ccc(N2C(=O)C(CC(=O)Nc3ccc(F)cc3)N(CCC3=CCCCC3)C2=O)cc1 (stereo not given) | . | / | . | /
O=C(O)c1ccccc1C(=O)OCc1ccccc1 | . | . | . | .
CCCCOC(=O)CSC1=C(C#N)C(c2ccc3c(c2)OCO3)CC(=O)N1 (stereo not given) | . | . | . | .
Cc1cc(C)c2c(n1)SCC(=O)N2CC(=O)Nc1ccccc1Cl | / | . | / | .
C=CCC1(N(C(C)=O)c2ccccc2C)CCCCC1 | . | . | . | .
O=C(CN(C(=O)CNC(=O)c1ccco1)c1ccccc1F)NC1CCCCC1 | ? | . | . | .
Cc1c(C(=O)OCCN2CCCCC2)oc2ccccc12 | . | 14 | ? | .
CN(Cc1nc(-c2cccs2)no1)CC1COCCO1 (stereo not given) | / | 33 | / | 61
CCN(CC)C(=O)c1cccc(-c2ccc(OC)cc2)c1 | . | 24.8 | . | 48.7
COc1cccc(NC(=O)c2ccc(-n3cccn3)nc2)c1 | . | 40 | ? | 26
Cc1nn(-c2ccccc2)c(Cl)c1/C=N/NC(=O)c1ccccc1F | . | 36.9 | ? | 64.3
COc1cc(C(=O)NC(C)c2cnn(-c3ccccc3C)c2C)cc(OC)c1OC (stereo not given) | . | 15 | ? | .
CCC(=O)Nc1sc2c(c1C(=O)N(C)C)CCCCC2 | . | . | . | .
O=C(NCC1CCCN(C(=O)c2cccc(C(F)(F)F)c2)C1)c1ccc(F)cc1 (stereo not given) | / | 16.2 | / | .
CCS(=O)(=O)c1ccccc1C(=O)Nc1ccc(-c2nc3ccccc3s2)cc1 | / | / | . | /
COc1ccc(C(=O)CSc2nnc(NC(=O)C3CC(=O)N(c4ccccc4C)C3)s2)cc1 (stereo not given) | ? | . | . | .
SMILES | Marburg entry inh | Cycloheximide cs | LASV entry inh | Shiga inhibitor
Cc1ccc(NC(=O)C2CCCN(S(=O)(=O)c3ccc4[nH]c(=O)ccc4c3)C2)cc1Cl (stereo not given) | / | / | . | /
CCc1ccc(C(=O)CN(C#N)c2nc(C)cc(C)n2)cc1 | 11µM | . | ? | .
CCc1ccc(OCC(=O)Nc2ccc(Cl)c(-c3nc4cc(C)cc(C)c4o3)c2)cc1 | . | / | . | /
COc1ccc(C(=O)N2CCc3ccc(NC(=O)c4ccccn4)cc3C2)cc1F | / | 42 | / | 56
COc1cc(/C=N/N2C(C)CCCC2C)cc(Br)c1O (stereo not given) | . | . | ? | .
O=C(N/N=C/c1cc(Br)cs1)c1c[nH]c2ccccc12 | / | 44.2 | / | 62.4
COc1ccccc1OCCC(=O)OCC(=O)c1c(N)n(C)c(=O)n(C)c1=O | . | . | . | .
Cc1ccc(N(CC(=O)Nc2ccccc2-c2ccccc2)S(=O)(=O)c2ccccc2)c(C)c1 | ? | . | ? | .
Cc1cc(C)n(CC(O)COc2ccc(Cl)cc2Cl)n1 (stereo not given) | . | 29.8 | . | 29.0
O=C(OCC(=O)N1CCc2ccccc21)c1ccccc1 | . | 42.7 | ? | 117.9
CC(C)c1ccc(NC2CCCN(C(=O)c3ccco3)C2)cc1 (stereo not given) | / | 13 | / | .
Cc1ccc(Cn2c(C)c(CNC3CCCCC3)c(C(=O)O)c2C)cc1 | . | / | ? | /
COc1ccc(NC(=S)N2CCc3ccccc32)cc1OC | / | 40 | / | 90
N#C/C(C(=O)NCc1ccco1)=C1/SC(Cc2ccc(Cl)cc2)C(=O)N1c1ccccc1 (stereo not given) | . | 18 | . | .
Cc1cc(NCCCn2ccnc2)n2nc(C)c(-c3ccccc3)c2n1 | . | 44 | . | .
COc1ccc(-c2cn3cc(Cl)ccc3n2)cc1OC | ? | 21.4 | . | 92.0
CC(C)=C(NC(=O)c1ccccc1)C(=O)Nc1cccc(C)c1 | / | . | / | .
CCC(=O)Nc1ccc(C(=O)Nc2ccc3c(c2)OCO3)cc1 | . | . | . | .
CC(C)(C)c1ccc(C(=O)Nc2cccnc2)cc1 | / | 26 | / | .
Cc1ccc(NC(=O)Cn2c(=O)oc3cc(S(=O)(=O)N4CCCCC4)ccc32)c(Cl)c1 | . | / | / | /
O=C(CNC(=O)c1ccccc1F)NC1=NCCS1 | / | . | / | .
CCc1nc(NCc2ccccn2)c2oc3ccccc3c2n1 | ? | . | . | .
CCCCOC(=O)Nc1ccc2c(C)cc(=O)oc2c1 | ? | 52 | . | 59

Screening results from PubChem.
